Measured values published in PubChem BioAssay (NCATS).
Inconclusive results are not listed. Active and inactive are the calls of the source. The call rests on the fitted dose curve; in most records, active means well fitted cell-killing curve with a large enough effect; inconclusive means small, poorly fitted or top-dose-only effect, or effect the other way; inactive means no such curve, though single readings can be large or run the other way.

Legend:
[1] = Quantitative High-Throughput drug screen in 47 multiple myeloma cell lines against the NCATS MIPE library collection: XG1_PLB cell viability assay (AID 1919866); details: CellTiter-Glo ATP, 48 h; series mostly up to 45.8 µM; further: nearly all actives have a fitted effect of over 35% in size
How it was run: (§1)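 MIPE 4.0 approved/investigational drugs; 500 cells/well; 48 h 37 °C humidified 5% CO2; CTG luminescence readout; DMSO = 100%, media = 0% viability.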

[2] = Quantitative High-Throughput drug screen in 47 multiple myeloma cell lines against the NCATS MIPE library collection: VP6_DJ cell viability assay (AID 1919867); details: ATP luminescence, 48 h; series mostly up to 45.8 µM; further: nearly all actives have a fitted effect of over 40% in size
How it was run: as §1

[3] = Quantitative High-Throughput drug screen in 47 multiple myeloma cell lines against the NCATS MIPE library collection: PE2_PLB cell viability assay (AID 1919869); details: PE2_PLB myeloma cells viability, ATP luminescence, 48 h; series mostly up to 45.8 µM; further: nearly all actives have a fitted effect of over 35% in size
How it was run: as §1

[4] = Quantitative High-Throughput drug screen in 47 multiple myeloma cell lines against the NCATS MIPE library collection: PCM6_Riken cell viability assay (AID 1919870); details: CellTiter-Glo ATP, 48 h; series mostly up to 45.8 µM; further: nearly all actives have a fitted effect of over 30% in size
How it was run: as §1

[5] = Quantitative High-Throughput drug screen in 47 multiple myeloma cell lines against the NCATS MIPE library collection: RPMI8226_ATCC cell viability assay (AID 1919871); details: RPMI8226 myeloma viability, CellTiter-Glo ATP luminescence, 48 h; series mostly up to 45.8 µM; further: nearly all actives have a fitted effect of over 30% in size
How it was run: as §1

[6] = Quantitative High-Throughput drug screen in 47 multiple myeloma cell lines against the NCATS MIPE library collection: OPM2_DSMZ cell viability assay (AID 1919872); details: OPM2 myeloma viability, CellTiter-Glo ATP luminescence, 48 h; series mostly up to 45.8 µM; further: nearly all actives have a fitted effect of over 30% in size
How it was run: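 Relative luminescence from CellTiter-Glo served as the viability signal, referenced to DMSO-treated (100%) and cell-free medium (0%) controls. Treatment lasted 48 hours at 37C with 500 cells per well.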

[7] = Quantitative High-Throughput drug screen in 47 multiple myeloma cell lines against the NCATS MIPE library collection: KMS11_JCRBsus cell viability assay (AID 1919873); details: KMS11 myeloma viability, CellTiter-Glo ATP luminescence, 48 h; series mostly up to 45.8 µM; further: nearly all actives have a fitted effect of over 50% in size
How it was run: as §1

[8] = Quantitative High-Throughput drug screen in 47 multiple myeloma cell lines against the NCATS MIPE library collection: KMS28BM_JCRB cell viability assay (AID 1919874); details: CellTiter-Glo ATP, 48 h; series mostly up to 45.8 µM; further: nearly all actives have a fitted effect of over 35% in size
How it was run: as §1

[9] = Quantitative High-Throughput drug screen in 47 multiple myeloma cell lines against the NCATS MIPE library collection: UTMC2_PLB cell viability assay (AID 1919868); details: CellTiter-Glo ATP luminescence, 48 h; viability (% of DMSO control): at 45.8 µM (top of the series); further: nearly all actives have a fitted effect of over 55% in size
How it was run: as §1
Potency means the concentration at half of the fitted maximal effect.

| Structure (SMILES) | Potency [1] | Potency [2] | Potency [3] | Potency [4] | Potency [5] | Potency [6] | Potency [7] | Potency [8] | Potency [9] |
| --- | --- | --- | --- | --- | --- | --- | --- | --- | --- |
| COc1ccc([C@@H]2CC(=O)c3c(O)cc(O[C@@H]4O[C@H](CO[C@@H]5O[C@@H](C)[C@H](O)[C@@H](O)[C@@H]5O)[C@@H](O)[C@H](O)[C@@H]4O)cc3O2)cc1O | 4.18 µM (active) | inactive | inactive | inactive | inactive | inactive | inactive | inactive | – |
| CS(=O)(=O)c1cccc(CNc2nc(Nc3ccc4c(c3)CCC(=O)N4)ncc2C(F)(F)F)c1 | 11.8 µM (active) | 5.26 µM (active) | 18.7 µM (active) | 7.43 µM (active) | 18.7 µM (active) | 20.9 µM (active) | 8.33 µM (active) | 16.6 µM (active) | 11.8 µM (active) |
| Cn1cnc2c(F)c(Nc3ccc(Br)cc3Cl)c(C(=O)NOCCO)cc21 | 0.0935 µM (active) | 0.296 µM (active) | 0.235 µM (active) | 0.166 µM (active) | 0.935 µM (active) | – | inactive | – | inactive |
| CC1(C)Cc2c(-c3ccccc3)c(-c3ccc(Cl)cc3)c(CC(=O)O)n2C1 | 14.8 µM (active) | 14.8 µM (active) | 20.9 µM (active) | 20.9 µM (active) | – | 23.5 µM (active) | 18.7 µM (active) | 16.6 µM (active) | 16.6 µM (active) |
| Cc1cc([C@@H](C)Nc2ccccc2C(=O)O)c2nc(N3CCOCC3)cc(=O)n2c1 | 4.29 µM (active) | 9.59 µM (active) | 9.59 µM (active) | – | – | 42.9 µM (active) | – | – | 3.82 µM (active) |
| COc1ccc2c3n(c(=NC(=O)c4cccnc4)nc2c1OC)CCN3 | 1.48 µM (active) | 1.48 µM (active) | 11.8 µM (active) | – | – | – | – | – | 3.32 µM (active) |
| N[C@@H]1CONC1=O | inactive | 20.9 µM (active) | inactive | – | inactive | inactive | inactive | inactive | inactive |
| CNC[C@H](O)c1cccc(O)c1 | inactive | 1.32 µM (active) | inactive | – | – | inactive | inactive | inactive | 0.0021 µM (active) |
| CN1CCN(CCCN2c3ccccc3Sc3ccc(C(F)(F)F)cc32)CC1 | 1.18 µM (active) | 2.09 µM (active) | 9.35 µM (active) | 1.48 µM (active) | – | inactive | inactive | inactive | 10.5 µM (active) |
| CCOC(=O)C1=C[C@]2(CC)CCCN3CCc4c(n1c1ccccc41)[C@@H]32 | 6.62 µM (active) | 9.35 µM (active) | 9.35 µM (active) | 8.33 µM (active) | 14.8 µM (active) | 26.4 µM (active) | 8.33 µM (active) | 8.33 µM (active) | 9.35 µM (active) |
| CN(C(=O)c1ccc(F)cc1C(F)(F)F)C1CCN(c2nnc(-c3ccnn3C)c3ccccc23)CC1 | 13.2 µM (active) | 16.6 µM (active) | 18.7 µM (active) | – | – | – | – | – | – |
| CCCS(=O)(=O)Nc1ccc(F)c(C(=O)c2c[nH]c3ncc(-c4ccc(Cl)cc4)cc23)c1F | 7.43 µM (active) | 18.7 µM (active) | 11.8 µM (active) | 5.26 µM (active) | – | – | 8.33 µM (active) | – | 14.8 µM (active) |
| CCN(c1ccccc1)c1cc(NC)[n+](C)c(C)n1 | inactive | inactive | inactive | inactive | inactive | inactive | inactive | – | inactive |
| Cn1cnc([N+](=O)[O-])c1Sc1ncnc2nc[nH]c12 | 5.26 µM (active) | 16.6 µM (active) | 14.8 µM (active) | 11.8 µM (active) | 0.935 µM (active) | 0.833 µM (active) | – | 5.9 µM (active) | 5.26 µM (active) |
| COc1cccc2cc(-c3nc(C4CCC(C(=O)O)CC4)n4ncnc(N)c34)[nH]c12 (stereo unspecified) | 0.148 µM (active) | 0.833 µM (active) | 0.372 µM (active) | 1.87 µM (active) | 0.59 µM (active) | 2.96 µM (active) | 0.132 µM (active) | 1.48 µM (active) | 0.235 µM (active) |
| NC(=O)C1CCCc2c1[nH]c1ccc(Cl)cc21 (stereo unspecified) | 16.6 µM (active) | 3.32 µM (active) | 16.6 µM (active) | 16.6 µM (active) | inactive | inactive | inactive | – | – |
| CS(=O)(=O)Oc1ccc2c(NC(N)=O)c(C(=O)c3ccc(Cl)cc3Cl)oc2c1 | 20.9 µM (active) | 9.35 µM (active) | 23.5 µM (active) | 20.9 µM (active) | – | inactive | 5.26 µM (active) | 2.35 µM (active) | 16.6 µM (active) |
| COc1ccc(COc2cc3oc(=O)c4cc(C(C)O)ccc4c3cc2OC)cc1 (stereo unspecified) | 13.2 µM (active) | 14.8 µM (active) | 14.8 µM (active) | – | 20.9 µM (active) | – | – | – | 20.9 µM (active) |

| Structure (SMILES) | Potency [1] | Potency [2] | Potency [3] | Potency [4] | Potency [5] | Potency [6] | Potency [7] | Potency [8] | Potency [9] |
| --- | --- | --- | --- | --- | --- | --- | --- | --- | --- |
| Cc1cc2c(C(C)C)c(O)c(O)c(C=O)c2c(O)c1-c1c(C)cc2c(C(C)C)c(O)c(O)c(C=O)c2c1O | 8.33 µM (active) | 5.9 µM (active) | 5.9 µM (active) | 6.62 µM (active) | 20.9 µM (active) | 18.7 µM (active) | 5.9 µM (active) | 10.5 µM (active) | 5.9 µM (active) |
| CC(C)OC(=O)C1=CN(C(=O)c2ccc(F)c(F)c2)CC(C)(C)c2c1[nH]c1ccccc21 | inactive | 1.87 µM (active) | inactive | inactive | inactive | inactive | inactive | – | inactive |
| O=NN(CCCl)C(=O)NCCCl | inactive | inactive | inactive | inactive | inactive | inactive | – | – | – |
| O=C(O)COCCN1CCN(C(c2ccccc2)c2ccc(Cl)cc2)CC1 (stereo unspecified) | inactive | inactive | inactive | inactive | – | inactive | inactive | inactive | inactive |
| CN(C)c1ccc(Nc2nc(N)n(C(=O)c3c(F)cccc3F)n2)cc1 | 0.935 µM (active) | 16.6 µM (active) | 5.9 µM (active) | 13.2 µM (active) | inactive | – | – | – | – |
| Cc1cc(Nc2nc(N[C@@H](C)c3ncc(F)cn3)ncc2Cl)n[nH]1 | 2.64 µM (active) | 6.62 µM (active) | 10.5 µM (active) | 6.62 µM (active) | 11.8 µM (active) | – | – | – | 6.62 µM (active) |
| COc1ccc(-c2ccc3c(N4CCOCC4)nc(N4C[C@@H](C)O[C@@H](C)C4)nc3n2)cc1CO | 0.187 µM (active) | 0.296 µM (active) | 0.833 µM (active) | 1.48 µM (active) | 0.0935 µM (active) | 1.18 µM (active) | 0.059 µM (active) | 1.32 µM (active) | 0.526 µM (active) |
| CCCCNc1cc(C(=O)O)cc(S(N)(=O)=O)c1Oc1ccccc1 | inactive | inactive | inactive | inactive | inactive | inactive | – | – | – |
| Cc1c(CN2CCN(C(=O)C(C)C)CC2)sc2c(N3CCOCC3)nc(-c3cnc(N)nc3)nc12 | 0.0662 µM (active) | 0.105 µM (active) | 0.0662 µM (active) | 0.235 µM (active) | 0.0296 µM (active) | 0.118 µM (active) | – | 0.0372 µM (active) | 0.0526 µM (active) |
| CCc1cc(Nc2nccc(-c3c(-c4ccc(OC)c(C(=O)Nc5c(F)cccc5F)c4)nc4ccccn34)n2)c(OC)cc1N1CCC(N2CCN(S(C)(=O)=O)CC2)CC1 | 1.18 µM (active) | 2.64 µM (active) | 5.26 µM (active) | inactive | 20.9 µM (active) | – | – | – | – |
| Nc1nc2c(ncn2COCCO)c(=O)[nH]1 | 18.7 µM (active) | inactive | inactive | 23.5 µM (active) | inactive | inactive | inactive | – | – |
| CCN(CC)CCCC(C)Nc1ccnc2cc(Cl)ccc12 (stereo unspecified) | 10.5 µM (active) | 11.8 µM (active) | inactive | 10.5 µM (active) | inactive | inactive | – | – | – |
| O=C(O)CCc1ccc(NCc2cccc(Oc3ccccc3)c2)cc1 | inactive | inactive | inactive | inactive | inactive | inactive | inactive | – | – |
| CO[C@@H]1[C@H](N(C)C(=O)c2ccccc2)C[C@H]2O[C@]1(C)n1c3ccccc3c3c4c(c5c6ccccc6n2c5c31)C(=O)NC4 | 0.935 µM (active) | 0.418 µM (active) | 0.59 µM (active) | – | 7.43 µM (active) | 3.72 µM (active) | 1.87 µM (active) | 2.96 µM (active) | 0.935 µM (active) |
| CCC(C)(C)C(=O)O[C@H]1C[C@@H](C)C=C2C=C[C@H](C)[C@H](CC[C@@H]3C[C@@H](O)CC(=O)O3)[C@H]21 | 9.35 µM (active) | 16.6 µM (active) | – | – | – | – | 13.2 µM (active) | – | 14.8 µM (active) |
| COc1ccccc1[C@H](c1cccc2ccccc12)[C@@](C)(C#N)C(=O)N1CCC(c2cccc(C(F)(F)F)c2)CC1 | 3.32 µM (active) | 5.26 µM (active) | 5.9 µM (active) | 5.9 µM (active) | – | 8.33 µM (active) | 1.05 µM (active) | 4.18 µM (active) | 5.26 µM (active) |
| Nc1cccc(S(=O)(=O)N2CCCN(S(=O)(=O)c3ccc4c(c3)OCCO4)CC2)c1 | 7.43 µM (active) | 8.33 µM (active) | – | – | – | inactive | – | inactive | – |
